Measured values reported in paper PMC4336329 (PLoS ONE, 2015).
Screen size: about 310,000 compounds; about 14,000 (4.5%) showed an effect of 50% or more. Effects have a minus sign here. What follows is part of a selection rich in strong results, with near analogues and random picks from the rest.

These molecules were tested against human ether-à-go-go-related gene (hERG) potassium channel (human, UniProt Q12809) (assay: primary screen, population patch clamp on CHO cells stably expressing hERG; higher = less effect of the substance).
Chain of human ether-à-go-go-related gene (hERG) potassium channel (Q12809 whole entry, looked up): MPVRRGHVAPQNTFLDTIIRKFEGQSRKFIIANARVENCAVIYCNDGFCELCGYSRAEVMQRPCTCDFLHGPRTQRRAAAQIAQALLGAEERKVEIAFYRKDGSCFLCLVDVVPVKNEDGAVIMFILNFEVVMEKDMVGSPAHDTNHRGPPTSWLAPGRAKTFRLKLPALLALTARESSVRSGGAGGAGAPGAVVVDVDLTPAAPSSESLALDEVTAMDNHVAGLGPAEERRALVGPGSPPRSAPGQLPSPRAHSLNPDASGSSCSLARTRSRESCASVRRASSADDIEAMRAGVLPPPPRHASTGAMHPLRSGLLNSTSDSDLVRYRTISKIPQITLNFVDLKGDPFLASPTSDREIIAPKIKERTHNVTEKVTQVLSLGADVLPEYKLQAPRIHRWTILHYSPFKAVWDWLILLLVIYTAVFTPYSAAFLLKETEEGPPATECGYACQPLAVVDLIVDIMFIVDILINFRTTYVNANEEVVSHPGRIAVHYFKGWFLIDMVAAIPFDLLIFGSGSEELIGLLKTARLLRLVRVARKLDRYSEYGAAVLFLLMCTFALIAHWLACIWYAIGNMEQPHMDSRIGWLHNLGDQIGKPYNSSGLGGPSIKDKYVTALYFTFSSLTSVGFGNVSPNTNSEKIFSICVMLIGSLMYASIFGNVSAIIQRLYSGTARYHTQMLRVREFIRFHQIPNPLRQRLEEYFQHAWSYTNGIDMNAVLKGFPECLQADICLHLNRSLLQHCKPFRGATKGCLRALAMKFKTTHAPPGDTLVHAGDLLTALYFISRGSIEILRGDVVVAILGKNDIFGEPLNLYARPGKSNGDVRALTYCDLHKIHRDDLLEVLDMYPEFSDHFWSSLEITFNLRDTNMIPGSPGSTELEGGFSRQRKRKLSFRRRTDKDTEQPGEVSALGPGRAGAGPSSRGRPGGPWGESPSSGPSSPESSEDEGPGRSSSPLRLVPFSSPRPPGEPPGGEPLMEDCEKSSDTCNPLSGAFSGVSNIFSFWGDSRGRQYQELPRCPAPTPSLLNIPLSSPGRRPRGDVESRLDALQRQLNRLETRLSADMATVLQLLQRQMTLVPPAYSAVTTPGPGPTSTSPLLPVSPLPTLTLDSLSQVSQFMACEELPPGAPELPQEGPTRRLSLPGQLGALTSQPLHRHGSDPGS
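Note: peak tail current of the secondary pulse compared with the same well before compound.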

Row | Structure (SMILES) | hERG current change (%, negative = inhibition) at 10uM
1 | CC(CCN1C(Nc2ccccc2)=NC[C@@H]1C)c1ccccc1 (stereo partly drawn) | -52.4%
2 | CC(=O)c1c(C)n(CCc2ccc(Cl)cc2)c2ccc(O)cc12 | 20.8%
3 | O=c1cccc2n1CC1CC2CN(c2ncnc3c2cnn3-c2ccc(Cl)cc2)C1 (stereo not drawn) | -62.1%
4 | COc1ccc(C)cc1Nc1n[n+](-c2ccccc2)c(-c2c(OC)ccc3ccccc23)s1.[Cl-] | -53.8%
5 | CCOC(=O)N1CCN(C(=O)c2cc(-c3ccc(F)cc3)[nH]c2C)CC1 | -72.3%
6 | O=C(CCCCn1c(=O)c2ccccc2n(CC(=O)NC2CCCC2)c1=O)NCc1ccco1 | -15.6%
7 | CCCc1ccc(OCCNC(=O)CC)cc1 | -10.9%
8 | N#Cc1ccc(CSc2nnc(-c3ccccn3)n2-c2ccc(Cl)cc2)cc1 | -51.8%
9 | N#CCCn1cc(C(=O)Nc2ccc([N+](=O)[O-])cc2)c(-c2cccs2)n1 | -59.7%
10 | CCc1ccccc1NC(=S)N(CCN(C)C)C(C)c1ccccn1 (stereo not drawn) | -30.8%
11 | CCN1CCN(C(=O)CCN2C(=O)c3ccccc3C2=O)CC1 | -1.77%
12 | CCOc1ccc(NC(=O)CN(C)C(=O)c2ccc(N3CCCC3)c([N+](=O)[O-])c2)cc1OCC | -49.1%
13 | O=C(O)CN(c1ccccn1)S(=O)(=O)c1ccccc1 | -8.38%
14 | CS(=O)(=O)Nc1cccc(C2=NN(S(C)(=O)=O)C(c3ccc4c(c3)OCO4)C2)c1 (stereo not drawn) | -62.3%
15 | Cc1cc2nc3n(c2cc1C)CC1CC(C(=O)NCCC(C)C)N(C)C31 (stereo not drawn) | 1.81%
16 | O=C(CCN1CCN(c2ccc(Cl)cc2)CC1)Nc1ccccc1F | -34%
17 | C=CCSc1nc(=O)n2ccc(C)cc2n1 | -22.9%
18 | NC(=O)c1ccccc1OCC(=O)N1CCCc2ccccc21 | 14.5%
19 | Cl.O=C(c1ccccc1)N1CCN(CC(O)COc2cccc3ccccc23)CC1 (stereo not drawn) | -28.1%
20 | COc1cccc(C(=O)C2CCCN(Cc3ccc(F)cc3)C2)c1 (stereo not drawn) | -18.6%
21 | C/C=C(/C)C(=O)O[C@@H]1[C@H](OC(C)=O)c2c(ccc3ccc(=O)oc23)OC1(C)C | -36%
22 | O=C(N/C(=C/c1ccccc1)C(=O)N1CCCCC1)c1ccccc1 | 29.9%
23 | COCC1CCCN(Cc2cn[nH]c2-c2cc3ccccc3o2)C1 (stereo not drawn) | -47.5%

Row | Structure (SMILES) | hERG current change (%, negative = inhibition) at 10uM
24 | CCCN(CCC)CCCNC(=S)Nc1ccc2nc(N3CCN(C)CC3)cc(C)c2c1 | 8.86%
25 | CCCCn1c(NC(=O)C2CCCCC2)nc2ccccc21 | 4.63%
26 | COc1ccc(N(C(=O)c2cccnc2)S(=O)(=O)c2ccc3c4c(cccc24)C(=O)N3C)cc1 | 17.7%
27 | CCOC(=O)c1c(NC(=O)Nc2ccc(C)cc2)sc2c1CCN(C)C2 | -47.6%
28 | Cl.O[C@@H](c1cc(C(F)(F)F)nc2c(C(F)(F)F)cccc12)[C@H]1CCCCN1 | 6.31%
29 | CCOC(=O)c1c(CSCc2ccccc2)oc2ccc(O)c(CN(C)C)c12.Cl | -73.4%
30 | CN(CC(=O)Nc1cccc(F)c1)C(=O)c1ccncc1 | 4.28%
31 | O=C(NC1CCCCCC1)c1ccc(CS(=O)(=O)Cc2ccc(F)cc2)o1 | 3.52%
32 | CCOC(=O)c1c(NC(=S)Nc2ccccc2)sc(C)c1C | 4.49%
33 | Cc1ccc(C#CC[N+]2(CC#Cc3ccc(C)cc3)CCCCC2)cc1.[Br-] | -106%
34 | O=C(NCCCN1CCOCC1)c1cc2c(s1)-c1ccccc1OC2 | -44.5%
35 | CSCC[C@H](NC(=O)COc1ccc(Cl)cc1)c1nc2ccccc2[nH]1 | -56.5%
36 | CC(C(=O)NCc1ccccc1Cl)n1cc([N+](=O)[O-])cn1 (stereo not drawn) | 4.65%
37 | COc1cccc(OC)c1C(=O)NC(=S)N1CCCCC1c1cccnc1 (stereo not drawn) | -13%
38 | NS(=O)(=O)c1c(Sc2ccccc2C(=O)O)ccc2ccccc12 | 28.4%
39 | CCNC(=O)Nn1c(-c2ccccc2)nc2ccccc2c1=O | 22.9%
40 | O=C(O)C1CC(=O)N(c2ccc(OCc3ccc(Br)cc3)cc2)C1 (stereo not drawn) | 6.71%
41 | Cc1ccc(NC2CCCN(C(=O)c3ccccc3N3CCOCC3)C2)cc1C (stereo not drawn) | -0.641%
42 | COc1ccc(NC(=S)NCCc2c[nH]c3ccccc23)cc1 | -7.49%
43 | Cl.OCCN1CCN(CC(O)COc2ccc(Cl)cc2)CC1 (stereo not drawn) | -20.6%
44 | O=C(CCS(=O)(=O)c1ccc(Br)cc1)NCc1cccs1 | -11.5%
45 | CC(C)N1CC23C=CC(O2)C(C(=O)OCc2ccccc2)C3C1=O (stereo not drawn) | 3.29%
